Tests used:
Assay in all cases: PBM binding z-score (relative to random genomic background probes); higher = stronger binding; sequences stand for … in GC…GCGATTGACAGCGTAGAATGAAGG
[1] = tested on: RARg:RXRa (NR concentration 270 nM, RXRa partner concentration 90 nM)
Procedure, shortened: (§1)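 Regression normalization was applied to scanned fluorescence from custom Agilent 4×180K protein-binding microarrays. Before scanning, arrays were incubated 1 h with ligand-free nuclear receptor dimers, and binding was detected with antibodies against each partner (one per run). Binding z-scores use the random background probes as reference.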

[2] = tested on: RARg homodimer (NR concentration 270 nM)
Procedure, shortened: as §1

[3] = tested on: RXRa DBDmut IVT, anti-RXR (DBD mutation: RXRa K156A/R161A, NR concentration 90 nM)
Procedure, shortened: as §1

[4] = tested on: RXRa homodimer (NR concentration 180 nM)
Procedure, shortened: as §1

[5] = tested on: THRa:RXRa (NR concentration 90 nM, RXRa partner concentration 90 nM)
Procedure, shortened: as §1

[6] = tested on: THRa homodimer (NR concentration 90 nM)
Procedure, shortened: as §1

[7] = tested on: VDR homodimer (NR concentration 270 nM)
Procedure, shortened: as §1

Row | Sequence | PBM binding z-score [1] | PBM binding z-score [2] | PBM binding z-score [3] | PBM binding z-score [4] | PBM binding z-score [5] | PBM binding z-score [6] | PBM binding z-score [7]
1 | GCTTACAGGTCAAAGGTTATAGCATGAATAGAAT | 7.18 | 5.44 | 2.31 | 9.21 | 4.11 | 0.393 | 1.47
2 | ACTCGGAGGACAAAGGTCAGGGCTACGCCAGTGA | 6.45 | 5.95 | 0.934 | 6.71 | 3.63 | 1.02 | 1.33
3 | TAGCCTAGGTCGTTCAGGGGCCAGTATAGAAAGC | 3.43 | 1.27 | 0.406 | 0.583 | 2.04 | -0.169 | 0.675
4 | CGTCCAAGGTCATTGGAGGTCAGTGAAGACAGAT | 7.03 | 7.55 | 4.46 | 6.96 | 5.19 | 3.37 | 5.22
5 | CCTTACGGGTCCCTCCAGGTTATAGCATCGGAGT | 0.0762 | 0.0141 | -1.22 | 0.2 | 3.05 | 0.1 | 0.267
6 | ACTTACGGGTCTACGAGGTTATAGCACGCGTATA | 0.863 | 0.586 | 0.937 | 1.32 | 1.83 | 0.82 | 1.55
7 | CCGAGTAGGTTACTAGGGGGCATTCAGTGCGAAT | 2.46 | 2.1 | 1.4 | 1.72 | 3.57 | 0.676 | 3.59
8 | CTATGTGGGTTAAGGGGGTCATTCAGTTTGAAAG | 5.36 | 4.42 | 3.34 | 6.11 | 4.29 | 3.69 | 6.5
9 | TTACCAAGGTGAAAGGTCGTTGCTGCACGCCTTG | 4.15 | 1.94 | 0.854 | 5.85 | 3.37 | 0.758 | 1.74
10 | CCTGCTAGGTCATGGTCAGCGAATCTACAGTATG | 4.05 | 4.93 | 1.92 | 3.09 | 2.9 | 1.16 | 0.226
11 | CCTACTGGGCCAAAGGTGATTGATTCCAATGCTC | 0.547 | 0.234 | -0.2 | 0.624 | 0.0559 | -0.0264 | 0.165
12 | AGAATGAGATTACCAAAGATCAGGGAAACGCTTG | 0.145 | 0.36 | -0.574 | 0.178 | -0.261 | -0.869 | -0.177
13 | AGTCAAAGTTCATCTAGGTCACGTAAGATATGCT | 6.63 | 7.35 | 4.81 | 5.75 | 4.62 | 2.83 | 7.84
14 | TGAATGAGGTTAAATATCAGGGAACGTGGCGTCG | 2.18 | 1.43 | 1.95 | 2.84 | 2.38 | 0.583 | 1.02
15 | AATACAGGGTGACTAGGCCAGAGTAGGTACGAAT | 0.739 | 0.693 | -0.419 | 0.911 | 0.915 | 0.154 | 0.309
16 | CCAGACAGGTGAGAAGGTAACTCAGCCTCGATTA | 0.555 | 0.652 | 0.16 | 0.448 | 0.425 | 0.236 | 0.403

Row | Sequence | PBM binding z-score [1] | PBM binding z-score [2] | PBM binding z-score [3] | PBM binding z-score [4] | PBM binding z-score [5] | PBM binding z-score [6] | PBM binding z-score [7]
17 | AGAATGAGGTCATACGTAGATCAGGGAAGAAAGT | 6.31 | 5.97 | 4.7 | 6.67 | 4.18 | 3.25 | 4.56
18 | TCTCGGAGGACACCAAAGGTCAGAGCTCGACATC | 4.82 | 5.32 | 0.814 | 4.15 | 3.65 | 1.2 | 1.11
19 | ACTCGGTGGACAAAGGTCAGAGCTACGCCAGTGA | 4.58 | 4.49 | 0.0487 | 4.44 | 2.45 | -0.204 | 0.332
20 | CCTCGGAGGACAGAAGGTCAAAGCTGTCCGCTTT | 4.94 | 4.52 | 0.948 | 4.07 | 3.2 | 0.161 | 0.867
21 | CGAACTAGGTCATCCAGGTCAGTGAATACATTGA | 4.85 | 5.61 | 2.52 | 3.47 | 4.21 | 2.83 | 3.77
22 | CGTCCAAGGTTAAGGTCAGTGAAAGAGACTCGAA | 4.2 | 4.7 | 1.71 | 3.45 | 3.83 | 3.83 | 1.79
23 | AGTCAAAGTTGAGGACGAGGTAACGTAAAGCACG | 1.38 | 1.24 | -0.405 | 0.856 | 3.3 | 1.96 | 0.344
24 | CGTCCAAGGTCATAGAGGTCAGTGAATGCCGAGT | 7.06 | 7.75 | 4.4 | 7.55 | 4.38 | 3.51 | 7.8
25 | CGAACTAGGTCATTGACAGGACAGTGGATAGTAA | 4.35 | 4.34 | 2.35 | 2.59 | 2.76 | 0.809 | 1.22
26 | AATACAGGGTCACGAGGCCAGAGTAGGTACGAAT | 6.44 | 5.99 | 2.95 | 7.67 | 4.06 | 2.21 | 3.31
27 | TCTAGTTGGTCACGGAGGGCACACACGACGGGTA | 2.15 | 2.4 | 0.575 | 1.35 | 1.03 | 0.258 | 0.915
28 | AACGAAAGGTCGAAGGTGAGTATACCCACCCGAA | 4.5 | 3.96 | 1.05 | 5.29 | 2.16 | -0.462 | 0.527
29 | CCTTACGGGTCAAGGTTATAGCCCGGGTGGTACG | 5.05 | 5.24 | -0.0321 | 5.76 | 3.1 | 0.694 | 1.24
30 | ATCTCTAGGTTAAGATAGTTCAGTGAATGCAAAT | 1.73 | 1.87 | 0.534 | 1.14 | 1.81 | 0.578 | 0.933
31 | TCTAGTTGGTCACGGAGGTCACAAACGACGGGTA | 4.49 | 5 | 0.949 | 4.62 | 3.39 | 2.07 | 2.78
32 | CCTACTGGGCCAAAAAGGTCATTGATGCCGATAA | 4.72 | 4.42 | 0.661 | 5.23 | 3.12 | 0.474 | 2.01
